Results reported in PubChem BioAssay (NCI).
About 83,000 compounds went through this panel and 20% of them were active in at least one assay; those are over-represented in the sample as a whole.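 Compound tested at a single concentration for 48 hours in 96-well plates; a percent growth value below 10 was scored as active.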 Values without a mark were called inactive. Active and inactive are the calls of the source.

What follows are molecules tested on LOX IMVI melanoma (assay: NCI-60 one-dose screen, 48 h (100 = growth as untreated, 0 = no growth, -100 = all killed)). Details: 10 µM unless noted.
Method: Growth inhibition of the LOX IMVI human tumor cell line is measured as a screen for anti-cancer activity. Cells are grown in 96 well plates and exposed to the test compound for 48 hours. Compounds are tested at a single concentration, which is 10^-5 M for most compounds. The reported endpoint is percent growth (GI% or GIPRCNT), where numbers from 0 - 100% represent growth inhibition, and numbers from -100% - 0 represent cell death. For example, a value of 40 represents 60% growth inhibition. A value of 0 means no net growth occurred over the course of the experiment. A value of -40 indicates 40% of cells at the beginning of the experiment died by the end of the experiment. A value of -100 means all cells are dead at the end of the experiment.
NCI-60 Human Tumor Cell Lines Screen was performed using the standard one-dose NCI protocol, which is described in more detail at https://dtp.cancer.gov/discovery_development/nci-60/default.htm.
Compounds with GIPRCNT values below 10 were considered active. Activity score was based on GIPRCNT using the following formula: […]
Score is 0 for GIPRCNT values of 100 or above, 50 for GIPRCNT values of 0, and 100 for GIPRCNT values of -100.
O=C(O)/C(Br)=C/c1c[nH]c2ccc(Br)cc12 was tested, and the growth was 101%. In the case of CCc1c(C)c2ccc(OCC(=O)N=Nc3c(O)[nH]c4ccccc34)c(C)c2oc1=O, the growth is reported as -37.8% (active). Oc1ccc([S+](c2ccc(O)cc2)c2ccc(O)cc2)cc1 showed a growth of 107%. In the case of O=C1C(Cl)=C(SC2=NCCN2)C(=O)c2ccccc21, the growth is reported as 18%. CC(=O)/C(=C/c1ccc(-c2ccccc2)cc1)C(=O)c1ccccc1 gave a growth of 19.5%. O=C(NCCCl)Nc1nccnc1OCc1ccc(F)cc1 gave a growth of 98.3%. For COc1cc2ncnc(-n3ncc4cc(NC(=O)Nc5ccccc5)ccc43)c2cc1OC, the growth was 1.66% (active). Molecule CCC(CCCN1C(=O)c2ccccc2C1=O)Nc1cc(OC)cc2cccnc12 (stereo not given) has a growth of 93.5%. With COC(=O)/C(Br)=C/c1c[nH]c2ccc(Br)cc12 the growth was 62%. Molecule Cc1ccc(S(=O)(=O)Nc2cccc(Cn3c(=O)[nH]c4ccc(Oc5ncccn5)cc4c3=O)c2)cc1 has a growth of 64.5%. In the case of CCCCCCCCCCCCCCCCCCOP(=O)(O)O, the growth is reported as 99.3%. With CC(=O)CCS(=O)c1ccccc1 (stereo not given) the growth was 97.1%. For CC(O)C(N)=O (stereo not given), the growth was 109%. With Oc1ccc2ccccc2c1/C=N\Nc1ccccn1 the growth was -4.69% (active). With COc1cccc(CNC(=O)c2cccc(C3CC(=O)c4c(cc(OC)c(OC)c4OC)O3)c2)c1 (stereo not given) the growth was 44.9%. In the case of CCOC(=O)C(C)C(C)(O)c1ccccc1 (stereo not given), the growth is reported as 93.8%. With CCC(C)CC(N)O (stereo not given) the growth was 110%. In the case of CC(=O)/C(=C\c1c(-c2ccccc2)[nH]c2ccccc12)S(=O)(=O)c1ccccc1, the growth is reported as -33.3% (active). In the case of Cc1c(Cc2ccccc2)c(=O)oc2c(C)c(OCc3n[nH]c(=S)o3)ccc12, the growth is reported as 64.5%. CCOc1ccc(/C=N/NC(=O)c2cccc3ccccc23)cc1OCC gave a growth of 92.7%. In the case of COc1ccc(/C=C2\SC(=O)N(Cc3cc(=O)oc4ccc(OC)cc34)C2=O)cc1, the growth is reported as 85.7%. O=C1/C(=N\c2cc(=O)[nH]n2S(=O)(=O)c2ccccc2)Nc2ccccc21 showed a growth of 92.4%. Molecule C=C[C@]1(C)C=C2C(=O)[C@@]3(O)OC[C@@]4(CCCC(C)(C)C43O)C2(O)C(O)C1 (stereo not given in full) has a growth of 12.2%. In the case of CCOc1ccccc1/C=N\N=C(N/N=C/c1ccccc1OCC)N/N=C/c1ccccc1OCC, the growth is reported as 8.71% (active). For Cn1cnc2nc[nH]c2c1=S, the growth was 99.4%. Work on C[C@@H](c1ccc2c(c1)[nH]c1ccc(Cl)cc12)c1nc2ccccc2[nH]1 yielded a growth of 88.2%. With CCOC(=O)c1sc(NS(=O)(=O)c2ccccc2)nc1C the growth was 105%. Molecule CC[C@H](Nc1ncnc2nc[nH]c12)c1nc2cccc(NCc3ccc(C(=O)NO)nc3)c2c(=O)n1-c1ccccc1 has a growth of 23.1%. Molecule COc1ccc2cc(C(C)C(=O)Nc3ccc(S(=O)(=O)Nc4cc(C)on4)cc3)ccc2c1 (stereo not given) has a growth of 96.2%. CCn1cnc(C[C@H](NC(=O)[C@@H](NC(=O)Nc2cc(C(F)(F)F)cc(C(F)(F)F)c2)C(C)(C)C)C(=O)OC)c1 was tested, and the growth was -87.4% [100 µM] (active). O=c1[nH]c(=S)[nH]c(O)c1/C=C1\C=Nc2ccccc21 was tested, and the growth was 67%. COc1ccc(Cn2cc3c(c2-c2ccc(OC)cc2)CCc2cnoc2-3)cc1 showed a growth of 32.2%. With COC(=O)C(N)CC(C)C (stereo not given) the growth was 95.8%. Work on CCOC(=O)/C(C#N)=C(/CC)OCC yielded a growth of 91.4%. O=C(CBr)OCc1ccc([N+](=O)[O-])o1 gave a growth of 83%. In the case of CC(=O)O.[In], the growth is reported as 35.3%. Molecule O=C(c1ccccc1)c1ccccc1-c1ccccc1 has a growth of 31.6%. COc1cc(-c2nn(-c3ccc(NC(=O)Nc4ccc(Cl)c(C(F)(F)F)c4)cc3)cc2-c2ccncc2)ccc1Cl showed a growth of 11.7%. Molecule CCCCCc1ccnc(CC(=O)c2ccc(OC)cc2)c1 has a growth of 85%. Molecule O=C1OC(c2ccc(-c3ccccc3)cc2)=C/C1=C/c1c2ccccc2cc2ccccc12 has a growth of 95.8%.
